Laboratory results from PubChem BioAssay AID602481 (Broad Institute, 2012).
Among all 360,000 compounds or so, about 340 (0.094%) were called active. This excerpt belongs to a sample that is enriched for actives. A number with no mark means an inactive call. Cut-off read from the data, not from the text of the source: active = inhibition above about 40%; inconclusive = no clear call, values can overlap the other calls; inactive = below that.

system: 7,8-diaminopelargonic acid synthase BioA (Mycobacterium tuberculosis); assay: M. tuberculosis BioA enzyme inhibitors, primary screen, biochemical, plate reader, single point, HTS (AID 602481); details: purified M. tuberculosis BioA enzyme, at 9.99 µM, active compounds read high

**Q.** For O=c1[nH]c(N2CCN(Cc3ccc4c(c3)OCO4)CC2)nc2c1CCCC2, which inhibition is on record?
**A.** 71.1% (active)

**Q.** C[C@@H]1CN([C@H](C)CO)C(=O)Cc2cc(NS(=O)(=O)c3ccc(F)cc3)ccc2O[C@@H]1CN(C)S(=O)(=O)c1ccc(F)cc1 was tested. Which inhibition did it give?
**A.** 4.14%

**Q.** For C[C@@H]1CCCCO[C@H](CN(C)C)[C@@H](C)CN([C@H](C)CO)C(=O)c2cc(N(C)C)ccc2O1, which inhibition is on record?
**A.** -0.059%

**Q.** With O=C(C[C@@H]1CC[C@@H]2[C@H](COC[C@@H](O)CN2S(=O)(=O)c2cccc(Cl)c2)O1)N1CCOCC1 as the compound, how does the inhibition read?
**A.** 0.133%

**Q.** COc1ccccc1-c1n[nH]nc1C1=CC(=O)CC(C)(C)C1 was tested. Which inhibition did it give?
**A.** -1.72%

**Q.** With CCCC(=O)Nc1ccc2c(c1)OC[C@@H](C)N(Cc1ccccc1F)C[C@@H](C)[C@H](OC)CN(C)C2=O as the compound, how does the inhibition read?
**A.** -3.54%

**Q.** With CC1(C)CC(=O)C=C(c2ccc3ncccc3c2)C1 as the compound, how does the inhibition read?
**A.** 64.2% (active)

**Q.** Which inhibition does the source give for O=C(c1cccnc1)N1CC[C@@H]2[C@@H](CO)Nc3ccc(-c4ccccc4)cc3[C@@H]21 here?
**A.** 18.1%

**Q.** Which inhibition does the source give for C[C@H](O)C#Cc1ccc([C@@H]2[C@@H](CO)N3CCCCN(C(=O)c4ccc(F)cc4)C[C@H]23)cc1 here?
**A.** 8.06%

**Q.** Which inhibition does the source give for C[C@H](CO)N1C[C@H](C)[C@@H](CN(C)CC2CCCCC2)Oc2ccc(NS(=O)(=O)c3cccs3)cc2CC1=O here?
**A.** 3.51%

**Q.** C[C@H](CO)N1C[C@H](C)[C@@H](CN(C)C(=O)Nc2ccc3c(c2)OCO3)Oc2ccc(NS(=O)(=O)c3ccc(Cl)cc3)cc2C1=O was tested. Which inhibition did it give?
**A.** 0.544%

**Q.** With CN1c2ccc(-c3ccccc3)cc2[C@H]2[C@H](CCN2C(=O)Cc2ccccn2)[C@H]1CO as the compound, how does the inhibition read?
**A.** 50.1% (active)

**Q.** For C[C@@H]1CN([C@@H](C)CO)C(=O)c2cccc(NC(=O)c3ccc(-c4nccs4)cc3)c2O[C@@H]1CN(C)S(=O)(=O)c1ccccc1, which inhibition is on record?
**A.** -1.38%

**Q.** O=S(=O)(N[C@@H]1CC[C@H](CCn2cc(-c3ccccc3F)nn2)O[C@H]1CO)c1ccc(F)cc1 was tested. Which inhibition did it give?
**A.** 1.57%

**Q.** How did the inhibition turn out when CC(=O)N1[C@H](C(=O)N(C)C)[C@@H](CO)[C@@H]2Cn3c(ccc(-c4ccccc4)c3=O)[C@@H]21 was run?
**A.** -1.69%

**Q.** O=C(c1ccncc1)N1CC[C@@H]2[C@H]1c1cc(Br)ccc1N[C@@H]2CO was tested. Which inhibition did it give?
**A.** 104% (active)

**Q.** With CC(C)CC#Cc1ccc2c(c1)O[C@H](CN(C)Cc1ccccc1F)[C@@H](C)CN([C@@H](C)CO)S2(=O)=O as the compound, how does the inhibition read?
**A.** 0.76%

**Q.** With COc1ccc(C(=O)N(C)Cc2ccc(OC)c(OC)c2OC)cc1S(=O)(=O)N1CCOCC1 as the compound, how does the inhibition read?
**A.** -0.32%

**Q.** With C[C@H](CO)N1C[C@H](C)[C@@H](CN(C)C)Oc2ccc(NS(=O)(=O)c3cccs3)cc2C1=O as the compound, how does the inhibition read?
**A.** 2.81%

**Q.** How did the inhibition turn out when C[C@@H]1CN([C@H](C)CO)C(=O)c2cc(NC(=O)Nc3ccc(F)cc3)ccc2O[C@@H]1CN(C)Cc1ccc(Cl)c(Cl)c1 was run?
**A.** -0.852%

**Q.** With C[C@@H]1CN([C@H](C)CO)C(=O)c2cc(-c3ccccc3)cnc2O[C@H]1CN(C)C(=O)Nc1ccccc1 as the compound, how does the inhibition read?
**A.** 4.24%

**Q.** Cc1ccc(Cn2c(C)c3cnn(CC(=O)NCCN4CCOCC4)c(=O)c3c2C)cc1 was tested. Which inhibition did it give?
**A.** 11.4%

**Q.** Which inhibition does the source give for O=C(C[C@@H]1C[C@H]2c3cc(NC(=O)CC4CC4)ccc3O[C@H]2[C@@H](CO)O1)NCc1ccc2c(c1)OCO2 here?
**A.** -1.7%

**Q.** How did the inhibition turn out when COc1ccc(S(=O)(=O)N(C)C[C@H]2Oc3c(NS(=O)(=O)c4ccc(F)cc4)cccc3C(=O)N([C@H](C)CO)C[C@H]2C)cc1 was run?
**A.** -2.2%

**Q.** Which inhibition does the source give for CC=Cc1ccc2n(c1=O)C[C@@H]1[C@@H](CO)[C@H](C(=O)N3CCc4ccccc4C3)N(C(=O)C3CCC3)[C@H]21 (mixture of isomers) here?
**A.** 0.815%

**Q.** How did the inhibition turn out when CO[C@H](CN(C)S(=O)(=O)c1ccc(Cl)cc1)[C@@H](C)CN(Cc1ccccc1Cl)[C@H](C)CO was run?
**A.** -0.783%

**Q.** How did the inhibition turn out when CN1C(=O)c2cc(NS(=O)(=O)c3ccc(F)cc3)ccc2OC[C@@H]2O[C@@H](CC(=O)O)CC[C@H]21 was run?
**A.** 0.387%

**Q.** C[C@H](CO)N1C[C@H](C)[C@@H](CN(C)S(=O)(=O)c2cn(C)cn2)Oc2c(NC(=O)C3CC3)cccc2C1=O was tested. Which inhibition did it give?
**A.** -1.33%

**Q.** Which inhibition does the source give for Cn1nccc1/C=N\NC(=O)c1ccc(Cl)cc1 here?
**A.** 69.1% (active)

**Q.** With CCc1c(C)nc(N2CCN(Cc3ccccc3)CC2)[nH]c1=O as the compound, how does the inhibition read?
**A.** -0.075%

**Q.** O=C(C[C@@H]1C[C@@H]2c3cc(NC(=O)C4CCC4)ccc3O[C@@H]2[C@@H](CO)O1)NCc1ccccc1 was tested. Which inhibition did it give?
**A.** -1.79%

**Q.** Which inhibition does the source give for Cc1n[nH]c(=O)n1-c1ccc(Oc2ccccc2)cc1 here?
**A.** -2.98%

**Q.** CC(=O)c1ccc(N2CCN(C(=O)c3ccc4nc[nH]c4c3)CC2)cc1 was tested. Which inhibition did it give?
**A.** 57% (active)

**Q.** For CC(C)CC#Cc1cnc2c(c1)C(=O)N([C@@H](C)CO)C[C@H](C)[C@@H](CN(C)Cc1ccccc1C(=O)O)O2, which inhibition is on record?
**A.** -0.715%

**Q.** With Cn1c(=O)c2c(nc(OCc3cccnc3)n2Cc2ccccc2)n(C)c1=O as the compound, how does the inhibition read?
**A.** 69.8% (active)

**Q.** With O=c1oc2c(CN3CCCCC3)c(O)ccc2c2c1CCCCC2 as the compound, how does the inhibition read?
**A.** 16.6%

**Q.** Cc1ccc(Cn2c(C)c3cnn(CC(=O)NCc4ccccn4)c(=O)c3c2C)cc1 was tested. Which inhibition did it give?
**A.** 8.47%

**Q.** With CCC(=O)Nc1ccc2c(c1)C(=O)N(C)C[C@H](OC)[C@H](C)CN(C(=O)c1ccccn1)[C@@H](C)CO2 as the compound, how does the inhibition read?
**A.** -2.41%

**Q.** Which inhibition does the source give for Cc1ccc(S(=O)(=O)N(C)C[C@@H]2Oc3c(NC(=O)C4CC4)cccc3C(=O)N([C@H](C)CO)C[C@H]2C)cc1 here?
**A.** -0.505%

**Q.** With CN(C)C(=O)C[C@H]1C=C[C@@H](NC(=O)c2ccc(F)cc2)[C@@H](CO)O1 as the compound, how does the inhibition read?
**A.** -0.406%

**Q.** For CO[C@@H]1CN(C)C(=O)c2ccc(NS(=O)(=O)c3ccc(C)cc3)cc2OC[C@@H](C)N(Cc2nccs2)C[C@H]1C, which inhibition is on record?
**A.** -0.694%

**Q.** How did the inhibition turn out when CN(C)CC(=O)N1[C@H](C(=O)NC2CCC2)[C@@H](CO)[C@@H]2Cn3c(ccc(-c4ccc(F)cc4)c3=O)[C@@H]21 was run?
**A.** -3.07%

**Q.** C[C@@H](NC(=O)C[C@H]1C=C[C@H](NC(=O)C2CCOCC2)[C@H](CO)O1)c1ccccc1 was tested. Which inhibition did it give?
**A.** 1.84%

**Q.** C[C@@H]1CN([C@@H](C)CO)C(=O)c2c(c3ccccc3n2C)-c2ccccc2CO[C@H]1CN(C)S(=O)(=O)c1cccs1 was tested. Which inhibition did it give?
**A.** -2.08%

**Q.** How did the inhibition turn out when CCCN1C[C@H](C)[C@@H](OC)CN(C)C(=O)c2ccc(NC(=O)c3cnccn3)cc2OC[C@H]1C was run?
**A.** -1.47%

**Q.** For CC(C)NC(=O)N(C)C[C@@H]1Oc2ccc(NC(=O)C3CC3)cc2C(=O)N([C@@H](C)CO)C[C@H]1C, which inhibition is on record?
**A.** -0.507%

**Q.** Which inhibition does the source give for O=C(NCCN1CCCC1)[C@@H]1N[C@@H]2c3ccc(-c4ccccc4)c(=O)n3C[C@@H]2[C@H]1CO here?
**A.** -0.384%

**Q.** How did the inhibition turn out when C[C@@H]1CN([C@@H](C)CO)C(=O)c2cc(NS(=O)(=O)c3cn(C)cn3)ccc2O[C@@H](C)CCCCO[C@H]1CN(C)S(=O)(=O)c1cccs1 was run?
**A.** 0.052%

**Q.** With CN(C)c1ccc2c(c1)[C@H]1C[C@H](CC(=O)NCc3ccc(Cl)cc3)O[C@H](CO)[C@H]1O2 as the compound, how does the inhibition read?
**A.** 0.352%

**Q.** For C[C@@H]1CCCCO[C@@H](CN(C)C(=O)Nc2ccc3c(c2)OCO3)[C@H](C)CN([C@H](C)CO)C(=O)c2cc(NC(=O)CCCN(C)C)ccc2O1, which inhibition is on record?
**A.** 1.19%
